A number with no mark means an inactive call.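 Rule for the calls: active = compounds cutting enzyme signal by half at 10000 nM or lower, the printed EC50; inactive = the rest.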
Test: optical artefacts in IDE activity readout – biochemical, fluorogenic FRET1 peptide substrate, artefact control for IDE activator project, late-stage follow-up (AID 624035)
Conditions: recombinant IDE, FRET1 substrate fluorescence, artifact counterscreen

Structure (SMILES) | EC50 [µM]
CCN1CCN(C2=CC3=CC(=C(C#N)C#N)CCC3CC2)CC1 (stereo not drawn) | > 10
N#CC(C#N)=C1C=C2C=C(N3CCOCC3)CCC2CC1 (stereo not drawn) | > 10
CCN(CC)C1=CC2=CC(=C(C#N)C#N)CCC2CC1 (stereo not drawn) | > 10
N#CC(C#N)=C1C=C2C=C(N3CCCCCC3)CCC2CC1 (stereo not drawn) | > 10
C/C(CC(=O)Nc1ccc(N(C)C)cc1)=N\NC(=O)c1ccncc1 | > 10
CCCCN(C)C1=CC2=CC(=C(C#N)C#N)CCC2CC1 (stereo not drawn) | > 10
O=c1ccc2c(-c3ccccc3)c3ccc(O)cc3oc-2c1 | > 10
CN(C)/C=C1\C=C2C(=O)c3ccccc3N2C1=O | > 10

Source: PubChem BioAssay AID624035 (The Scripps Research Institute Molecular Screening Center, 2012)
